HIV RNase H inh-1 = inhibitors of HIV-1 reverse transcriptase RNase H; P04585; RT-RNase H RNA/DNA duplex cleavage, fluorescence; inhibition, % at 10 µM; 65,000 compounds, 1.9% hits; AID 565; in the data active = inhibition above about 50%
HIV RNase H inh-2 = confirmation of HIV-1 reverse transcriptase RNase H inhibitors. shares compounds with HIV RNase H inh-1. inhibition, % at 10 µM. Recombinant RT RNase H, fluorescent RNA/DNA duplex cleavage. 1,000 compounds, 39% hits. AID 651; in the data active = inhibition above about 48%
Each line names hits and unclear results; the compound was inactive in the other large screens (follow-up assays come after a bar, where shown). This is one part of a sample in which hits are shown more often than they occur.

COc1ccccc1C1CC(c2ccc(Cl)cc2)Nc2ncnn21 (stereo not given)	none
O=C1CN(C(=O)COC(=O)CCC(=O)c2ccc3c(c2)OCCO3)c2ccccc2N1	none
COC(=O)c1ccsc1NC(=O)c1ccc2c(c1)OCCO2	none
CCOc1ccc(C2SCC(=O)Nc3c2c(=O)[nH]n3C2CCCCCC2)cc1 (stereo not given)	HIV RNase H inh-1 57.5 | HIV RNase H inh-2 inactive
CN(C)C(CNC(=O)c1cccnc1Sc1ccccc1)c1ccco1 (stereo not given)	none
O=C(Cn1nnc(-c2ccncc2)n1)N(C1CCCCC1)C1CCCCC1	none
O=S(=O)(CC(CN1CCCC1)N1CCCC1)c1ccc2ccccc2c1 (stereo not given)	none
Cc1cc(NC(=O)COC(=O)COc2ccc3c(c2)CCC3)no1	none
CCN(CC)c1ccc(CC2C(=O)N(C)C(=O)N(C)C2=O)cc1	none
CCOC(=O)C1=C(C)NC(=O)NC1/C(C)=C/c1ccccc1 (stereo not given)	none
NC(=O)c1c(NC(=O)CN2C(=O)CCC2=O)sc2c1CCCCC2	HIV RNase H inh-1 85 | HIV RNase H inh-2 inactive
Cc1ccc(-c2ccc(=O)n(CC(=O)N3CCN(c4cccc(C)c4)C(C)C3)n2)cc1 (stereo not given)	none
CS(=O)(=O)N(CC(=O)NCc1ccncc1)Cc1ccc(Cl)cc1	none
COc1ccc(C2C(=O)N(C3CCCCC3)CC(=O)N2CCc2ccccc2)cc1OC (stereo not given)	none
CCOc1ccccc1NC(=O)C1CCN(S(=O)(=O)c2cccc3cccnc23)CC1	none
CS(=O)(=O)N(CC(=O)NCc1ccc2c(c1)OCO2)Cc1ccc(Cl)cc1	none
COC(=O)CSc1nc2c(c(=O)n(C)c(=O)n2C)n1CCC(C)C	HIV RNase H inh-1 74.5 | HIV RNase H inh-2 inactive
CCOC(=O)N(c1ccccc1)P1(=S)OCC(C)O1 (stereo not given)	none
COc1ccc(OC)c(CCNC(=O)CS(=O)(=O)Cc2nc(-c3ccc(C)cc3)oc2C)c1	none
COc1cccc(C2C(C(=O)c3cccs3)=C(O)C(=O)N2CCCn2ccnc2)c1OC (stereo not given)	none
O=C(NCc1cccs1)c1csc2ccccc12	none
S=C(c1ccc(Cl)cc1)N1CCOCC1	HIV RNase H inh-1 90 | HIV RNase H inh-2 58
CCCCCn1c(SCCOCC)nc2c1c(=O)[nH]c(=O)n2C	none
CCCCCc1ccc(CC(=O)O)cc1	none
CCCc1cc(C(N)=O)c(NC(=O)C2CCCO2)s1 (stereo not given)	HIV RNase H inh-1 76.0 | HIV RNase H inh-2 63.9
Cc1cc(C)nc(NS(=O)(=O)c2ccc(N3C(=O)C4CC=C(Cl)CC4C3=O)cc2)n1 (stereo not given)	none
COc1ccc(CC(=O)Nc2cc(C)c3c(=O)oc4ccccc4c3n2)cc1	none
COc1ccc(CCNC(=O)CCCn2c(SCC#N)nc3ccccc3c2=O)cc1OC	none
COCCn1c(Sc2ccc(C)cc2)nc2c1c(=O)[nH]c(=O)n2C	none
Cc1ccc(NC(=O)N2CCCC2C(=O)NCCc2ccccc2)cc1 (stereo not given)	none
CCC(C)n1ncn(-c2ccc(N3CCN(c4ccc(OCC5COC(Cn6cncn6)(c6ccc(Cl)cc6Cl)O5)cc4)CC3)cc2)c1=O (stereo not given)	HIV RNase H inh-1 73 | HIV RNase H inh-2 inactive
CC1CCN(S(=O)(=O)c2ccc(NC(=O)CN3CCN(c4ccccc4)CC3)cc2)CC1	none
CC(C)C(NC(=O)OC(C)(C)C)C(=O)N1CCCC1C(=O)NC(Cc1ccccc1)C(N)=O (stereo not given)	none
O=c1[nH]c(=O)n(-c2ccc(F)cc2)c(O)c1C=Nc1ccccc1N1CCCC1	HIV RNase H inh-1 74 | HIV RNase H inh-2 62
CCOC(=O)CC1=CC(C)(CC(=O)OCC)C(C#N)(C#N)C(N)=C1C#N (stereo not given)	none
CCCOc1c(OC)cccc1C1CC(=O)Nc2cc(OC)c(OC)c(OC)c21 (stereo not given)	HIV RNase H inh-1 66 | HIV RNase H inh-2 inactive
COc1ccc(C(c2nnnn2C(C)(C)C)N2CCN(c3nc4ccccc4s3)CC2)cc1 (stereo not given)	none
CC(C)n1c(SCC(N)=O)nc2c1c(=O)[nH]c(=O)n2C	HIV RNase H inh-1 60.6 | HIV RNase H inh-2 inactive
CCN(CC)S(=O)(=O)c1ccc(NCc2ccccc2)nc1	none
CCOC(=O)Cc1nnc(NC(=O)COc2ccc(C)cc2)s1	none
Cc1ccc(S(=O)(=O)C2(C(=O)Nc3cccc(F)c3)CC2)cc1	none
CCCC1COC(Cn2cncn2)(c2ccc(C)cc2)O1 (stereo not given)	none
CC1(C)CC(=O)C(C=NCC2CCN(C(=O)Nc3ccccc3)CC2)=C(O)C1	none
O=C(Nc1cc(N2CCOCC2)ncn1)Nc1cccc2ccccc12	none
O=C(Nc1ccc2c(c1)OCO2)C1CCN(S(=O)(=O)c2cccc3cccnc23)CC1	none
COc1cc(OC)c(NC(=O)CCc2nc(-c3cccs3)no2)cc1Cl	none
CCOC(=O)c1c(NC(=O)OC)sc2c1CCC2	none
O=C(NC1CCCC1)c1ccc2nc(-c3ccco3)c(-c3ccco3)nc2c1	HIV RNase H inh-1 82.8 | HIV RNase H inh-2 inactive
CCCCCCn1c(SCCC)nc2c1c(=O)[nH]c(=O)n2C	none
CON(C)c1nc(OCCNC(=O)OCc2ccc(Cl)cc2Cl)nc(N(C)C)n1	none
Cc1ccc(-c2cc(C(=O)Nc3cccnc3)c3ccccc3n2)o1	HIV RNase H inh-1 69 | HIV RNase H inh-2 inactive
COc1ccc2nc(S(=O)Cc3ncc(C)c(OC)c3C)[nH]c2c1 (stereo not given)	HIV RNase H inh-1 76 | HIV RNase H inh-2 inactive
CC1=C(C(=O)Nc2ccccc2C)C(c2ccc(C)o2)C2=C(CCCC2=O)N1 (stereo not given)	none
CCOC(=O)c1c(C)[nH]c(C)c1C(=O)CSc1nnnn1-c1ccccc1	none
CN(C)c1nc2c(c(=O)[nH]c(=O)n2C)n1Cc1ccccc1Br	none
Cc1cc(/C=N/n2cnnc2)c(C)n1-c1cccc(Cl)c1	none
CC(NC(=O)OCc1ccccc1)C(=O)N1CC(O)CC1C(=O)O (stereo not given)	none
O=C(O)CSc1nc2ccccc2o1	none
COC(=O)N(c1ccccc1)P1(=S)OCCO1	HIV RNase H inh-1 90.2 | HIV RNase H inh-2 53.8
COc1cc(-c2nnc3sc(Cc4ccccc4)nn23)cc(OC)c1OC	none
c1ccc(-n2nc3c(ccc4cnnc43)[nH]2)cc1	none
COc1ccc(OC)c2[nH]c(=O)c(CCNC(=O)CC(C)C)cc12	none
Cc1cc(C)cc(OCc2nnc(SCC(=O)N3CCN(c4ccccc4)CC3)o2)c1	none
O=C1c2ccccc2C(=O)N1c1ccc(S(=O)(=O)N2CCN(c3ccccc3)CC2)cc1	none
Cc1ncsc1CCSc1nc2ccccc2c(=O)n1C	none
COc1cc(-c2nnc3sc(C4CCCCC4)nn23)cc(OC)c1OC	none
O=C1NC2CCCCC2NC1CC(=O)N1CCN(c2ccccc2)CC1 (stereo not given)	none
C=CCn1c(Cc2c[nH]c3ccccc23)n[nH]c1=S	HIV RNase H inh-1 53.6 | HIV RNase H inh-2 inactive
CCC(Oc1ccccc1)C(=O)Nc1ccccn1 (stereo not given)	none
CCCn1c(=O)c(C(=O)Nc2cnccn2)c(O)c2ccccc21	none
COc1ccc(OC)c(NC(=O)c2nnn(Cc3ccccc3C)c2N)c1	none
COC(=O)c1cccc(N2C(=O)C(Cl)=C(N3CCOCC3)C2=O)c1	HIV RNase H inh-1 83 | HIV RNase H inh-2 62
CCOC(=O)Nc1sc2c(c1C(=O)OCC)CCC2	none
CC1CCCN(C(=O)C(Cc2ccccc2)n2cccc2)C1 (stereo not given)	none

Assay outcomes (PubChem BioAssay)
